# Compound activity (PubChem BioAssay)
# G9a inh: inhibitors of human histone lysine methyltransferase G9a | Q96KQ7 | G9a H3K9 monomethylation, AlphaScreen, 2 h | Potency, µM (doses to about 102 µM), for inactives: top-dose activity, negative = inhibition, most hits filed as inhibitors | 8.8% of 350,000 active | AID 504332; also: % is scaled to controls: 0 for no effect and ±100 for the full control effect; nearly all actives have a fitted effect of over 75% in size
#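 Compounds were preincubated with 20 nM G9a for 15 min, after which biotinylated H3K9 peptide (500 nM) and SAM (20 uM) started a 2 h room-temperature reaction. Monomethylated product was quantified by antibody-based AlphaScreen chemiluminescence.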
# HP1b chromo inh: inhibitors of HP1-beta chromodomain binding to methylated histone tails; AlphaScreen HP1-beta / biotin-H3K9me3 peptide binding; P83916; 0.56% of 390,000 active; Potency, µM (doses to about 114 µM), without a hit: top-dose activity change, negative = inhibition, actives largely listed as inhibitors; also: nearly all actives have a fitted effect of over 70% in size
#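 AlphaScreen: HP1-beta (50 nM) preformed 30 min with biotin-H3(1-18)K9me3 peptide (50 nM) in PBS pH 7.4, 0.01% Tween-20. Compound added for 30 min at RT, then streptavidin donor/nickel chelate acceptor beads (10 ug/mL) for 30 min.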
# JMJD2A Tudor inh: JMJD2A Tudor domain (human) inhibition | O75164 | AlphaScreen JMJD2A-Tudor / H3K4me3 peptide binding | Potency, µM (series often up to 114 µM), without a hit: at the top dose activity change, negative = inhibition, actives largely listed as inhibitors | 4.4% of 390,000 active | AID 504339; also: % is scaled to controls: 0 for no effect and ±100 for the full control effect; nearly all actives have a fitted effect of over 50% in size
# Target sequence (O75164 whole entry, looked up, the tested form may be a part): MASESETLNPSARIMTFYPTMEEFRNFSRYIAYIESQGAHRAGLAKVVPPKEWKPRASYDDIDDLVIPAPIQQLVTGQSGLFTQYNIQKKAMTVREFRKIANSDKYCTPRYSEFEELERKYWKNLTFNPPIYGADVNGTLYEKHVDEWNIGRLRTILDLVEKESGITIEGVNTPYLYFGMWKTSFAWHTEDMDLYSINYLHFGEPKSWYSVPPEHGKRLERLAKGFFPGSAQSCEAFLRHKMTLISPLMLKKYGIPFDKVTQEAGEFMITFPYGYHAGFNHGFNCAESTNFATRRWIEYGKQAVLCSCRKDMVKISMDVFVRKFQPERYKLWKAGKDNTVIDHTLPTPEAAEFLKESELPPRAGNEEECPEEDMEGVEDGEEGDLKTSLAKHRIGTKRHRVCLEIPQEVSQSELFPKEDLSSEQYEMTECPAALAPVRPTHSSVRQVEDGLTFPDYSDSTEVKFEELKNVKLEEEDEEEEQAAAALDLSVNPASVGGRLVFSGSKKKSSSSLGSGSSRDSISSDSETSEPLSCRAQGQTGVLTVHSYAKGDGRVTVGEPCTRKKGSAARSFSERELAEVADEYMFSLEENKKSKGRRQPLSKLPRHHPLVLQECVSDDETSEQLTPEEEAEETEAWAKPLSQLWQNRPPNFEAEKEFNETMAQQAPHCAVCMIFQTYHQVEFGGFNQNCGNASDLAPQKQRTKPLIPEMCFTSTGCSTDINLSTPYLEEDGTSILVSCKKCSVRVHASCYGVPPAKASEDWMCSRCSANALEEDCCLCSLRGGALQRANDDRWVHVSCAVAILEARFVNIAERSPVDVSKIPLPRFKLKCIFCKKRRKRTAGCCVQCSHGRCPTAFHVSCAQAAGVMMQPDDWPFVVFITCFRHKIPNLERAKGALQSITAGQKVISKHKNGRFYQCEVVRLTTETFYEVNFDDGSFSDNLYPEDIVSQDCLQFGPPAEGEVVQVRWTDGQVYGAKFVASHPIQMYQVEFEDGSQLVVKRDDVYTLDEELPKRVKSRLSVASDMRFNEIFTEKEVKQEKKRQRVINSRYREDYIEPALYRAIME
# BAZ2B inh: BAZ2B (human) inhibition. 4.4% of 360,000 active. Q9UIF8. AID 504333. AlphaScreen BAZ2B-H3K14Ac peptide displacement. Potency, µM (series often up to 114 µM), for the others: at the highest dose activity change, negative = inhibition, usual class: inhibitors; also: % is scaled to controls: 0 for no effect and ±100 for the full control effect; nearly all actives have a fitted effect of over 60% in size
#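 Protein-peptide AlphaScreen: BAZ2B 50 nM, b-H3K14Ac 50 nM, 1x PBS pH 7.4 + 0.01% Tween-20. Preincubation 30 min RT; cpd 30 min RT (top 110 uM); beads 20 min RT, light-protected.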
# GLS inh: glutaminase GLS (human) inhibition | 0.21% of 410,000 active | Potency, µM (doses to about 45.5 µM), for the others: top-dose activity change, negative = inhibition, hits mostly inhibitors | AID 624170 | GLS enzymatic activity, qHTS titration | O94925; also: % is scaled to controls: 0 for no effect and ±100 for the full control effect
#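 Read-out is an Amplex red fluorescence increase coupled through glutamate oxidase and HRP, measured before and after 30 min room-temperature incubation. hKGA is in 45 mM KH2PO4 (pH 8.2) with 0.02% Tween-20; glutamine added as 1mM solution.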
# * = called active by the depositor; u = inconclusive; x = no result given; [ ] = dose if it differs, or a comment. An excerpt weighted towards active compounds, which were near 10% of everything screened. Calls follow the shape of the dose curve; as a rule, active = well fitted curve in the direction sought with a large enough effect; inconclusive = small, poorly fitted or top-dose-only effect, or another doubt; inactive = no such curve, though single readings can be large; an effect the other way counts as inactive or inconclusive. Potency is read from the fitted curve at half-maximal effect.
SMILES,G9a inh,HP1b chromo inh,JMJD2A Tudor inh,BAZ2B inh,GLS inh
COc1ccc(C2C3=C(CC(C)(C)CC3=O)Nc3c2c(=O)n(C)c(=O)n3C)cc1OC (stereo not given),27%[12.7 µM],-13%,u,-20%,13µM*
CCc1cc(Cl)c(OC)c(C(=O)NC[C@@H]2CCCN2CC)c1O,16%[59 µM],21%,-23%,x,6%
CCOc1ccc(C(=O)c2nc3c(n2O)CCCC3)cc1,u,17%,-24%,-11%,14%
OCC1OC(n2cnc3c(=S)nc[nH]c32)CC1O (stereo not given),x,u,2.8µM*,x,-7%
COc1ccccc1C(c1nnnn1C(C)(C)C)N1CCN(C(=O)c2ccco2)CC1 (stereo not given),4%[59 µM],48%,u,4%,2%
O=C1CCCC2=C1C(c1ccc(Br)cc1)c1c([nH]c(=S)[nH]c1=O)N2 (stereo not given),0.79µM*,-24%,40µM*,u,13µM*
O=C(c1ccc(Sc2cccc(Cl)c2)c([N+](=O)[O-])c1)N1CCN(c2ccccn2)CC1,16µM*,u,u,u,1%
c1ccc(-c2nnc(N3CCN(c4ccccn4)CC3)c3ccccc23)cc1,u,-8%,u,u,-2%
COC(=O)c1[nH]c2ccccc2c1NC(=O)Oc1ccccc1,10µM*,9%,-28%,-31%,9%
CC(C)(C)c1ccc(-c2nc(C#N)c(NCc3ccncc3)o2)cc1,20µM*,-19%,79µM*,79µM*,-1%
Cc1cc(C)c2cc(CN(CCN3CCCC3)C(=O)Nc3ccc(F)cc3)c(=O)[nH]c2c1,u,8%,-25%,-30%,10%
N#CC1=C(N)C(C#N)(C#N)C(c2ccncc2)C2CN(C(=O)OCc3ccccc3)CC=C12 (stereo not given),16µM*,58%,-9%,-3%,-2%
Cc1cc(CNC(=O)c2cccc([N+](=O)[O-])c2C)c2ccccc2n1,-33%,32%,-5%,-18%,-19%
CCCCN1C(=O)NC2NC(=O)NC21 (stereo not given),25µM*,-51%,u,20µM*,-4%
O=S(=O)(NCCOc1ccccc1F)c1cccc(Br)c1,-2%[2.33 µM],60%,22%,26%,3%
COc1ccc(N2CCN(C(=O)c3ccc(COc4ccc([N+](=O)[O-])cc4)o3)CC2)cc1,22µM*,u,u,u,24%
CCOC(=O)c1cc(S(=O)(=O)NCc2ccc(C)cc2)[nH]n1,5.6µM*,22%[57 µM],-15%,50µM*,-13%
Cc1ccc(N(CC(=O)NC2CCC(C)CC2)S(=O)(=O)c2cccnc2)cc1 (stereo not given),2%,45%,-6%,-3%,-5%
COc1ccccc1CC(=O)Nc1ccc(OC)c(OC)c1,33%[12.7 µM],5%,-16%,7%,5%
CC(NC(=O)NC(N)=O)(C(F)(F)F)C(F)(F)F,0%[0.501 µM],25%,-10%,-4%,7%
OC(CNCC(c1ccc(Cl)cc1Cl)c1c[nH]c2ccccc12)c1ccccc1 (stereo not given),50µM*,u,35µM*,u,-4%
O=c1n(Cc2ccccc2F)c2ccccc2n1Cc1ccccc1F,-16%[59 µM],163%,38%,116%,0%
CN=c1scc(-c2ccc(F)cc2)n1/N=C/c1ccc(O)c(O)c1,4.5µM*,40µM*,32µM*,10µM*,4%
C[N+]1(CC(=O)OCCCc2ccccc2)CCCC1,10µM*,21%,u,56µM*,-3%
COc1ccc(CNC(=O)c2ccc3c(c2)NC(=O)C(CS(=O)(=O)Cc2ccccc2Cl)N3)cc1 (stereo not given),11µM*,-8%,-30%,8%[57.1 µM],2%
SMILES,G9a inh,HP1b chromo inh,JMJD2A Tudor inh,BAZ2B inh,GLS inh
Cc1noc(/C=C/N(C)C)c1S(=O)(=O)N1CCCC(C(=O)NCc2cccs2)C1 (stereo not given),-31%,23%,-13%,19%,6%
Cc1[nH]n(-c2ccccc2)c(=O)c1/C=N/NC(=O)c1cccc(F)c1,25µM*,45%,79µM*,79µM*,3%
C=CCc1ccccc1OCCCCN1CCCC1,u,u,10µM*,50µM*,6%
Clc1ccc(CN2CCN(c3ncccn3)CC2)c(Cl)c1,x,u,18µM*,u,-1%
Cc1nn(Cc2ccc(F)cc2)c(C)c1NC(=O)c1cc(-c2ccc3c(c2)OCO3)on1,u,10%,-16%,-8%,5%
O=C(CSc1nccn1-c1ccc(Cl)cc1)N1CCCc2ccccc21,50µM*,u,u,35µM*,-6%
CCOC(=O)Cc1nc2ccccc2n(CC#N)c1=O,u,35%,6%,-25%,-1%
CC(=O)N1CCc2c(sc3c2c(=O)n(-c2ccccc2)c(=O)n3CC(=O)Nc2cc(C)cc(C)c2)C1,-4%[59 µM],10%,-20%,-2%,-15%
Cc1cc(/C=C2\SC(=S)NC2=O)c(C)[nH]1,x,-23%,u,45µM*,7%
Clc1ccc(N2CCN(Cc3ccco3)CC2)cc1,5µM*,u,1.8µM*,50µM*,5%
COC(=O)c1ccc2c(=O)n(CCCN3CCOCC3)c(=S)[nH]c2c1,u,21%,-34%,-3%,-23%
C=CCOC(=O)C1=C(C)NC(SC)=C(C#N)C1c1ccc(OCC)cc1 (stereo not given),-21%,83%,12%,11%,8%
COc1ccc(CC(=O)N/N=C/c2cccn2-c2ccc([N+](=O)[O-])cc2)cc1OC,u,u,45µM*,40µM*,9%
Cc1c(Cl)cccc1NC(=O)c1oc2ccc(S(=O)(=O)N3CCCCCC3)cc2c1C,-4%[59 µM],11%,-13%,5%,-2%
CCn1cc(C(=O)O)c(=O)c2cc(F)c(N/N=C/c3ccccc3[N+](=O)[O-])cc21,23%[59 µM],22%,6%,-32%,0%
CC(C)C(OC(=O)c1cccs1)C(=O)NCCc1ccccc1 (stereo not given),27%,59%,-4%,15%,-4%
c1coc(CNc2nc(-c3ccncc3)cs2)c1,-24%[59 µM],-30%,u,-11%,20%
Cc1ccc(S(=O)(=O)/C=C/C#N)cc1,1.6µM*,x,x,x,x
CN1CCN(CCCN2c3ccccc3Sc3ccc(S(=O)(=O)N(C)C)cc32)CC1,10µM*,38%,-4%,u,12%
COC(=O)/C=C1/S/C(=N/NC(=O)c2ccccc2OC)NC1=O,7.9µM*,37%,-10%,-14%,26%
CC(C)c1ccc(CCNC(=O)c2cccc(S(=O)(=O)N3CCN(C)CC3)c2)cc1,25%,4%,-21%,-6%,3%
O=C(Nc1ccc(C(=O)NCC2CCN(Cc3ccccc3F)CC2)cc1)C1=CSCCO1,-21%,8%[57 µM],-23%,-5%,5%
COc1ccc(-c2c(C#N)c(C)nc3c2C(=O)c2ccccc2-3)cc1,16%[0.501 µM],73%,-23%,19%,0%
CC(=O)c1cccc(N(C(=O)c2ccco2)C(C(=O)NC2CCCC2)c2ccccc2F)c1 (stereo not given),-4%[59 µM],12%,-4%,17%,0%
COc1ccc(OC)c(-n2c(-c3ccc(C)cc3)n[nH]c2=S)c1,u,15%,u,6%,-16%
